# Reference: the supplement of paper PMC4466236
# Over roughly 33,000 sequences, “E-score (dimensionless, -0.5 to 0.5)” has its median near -0.058; the highest 2% begin near 0.35. Many of the other results were omitted from the sample, so the highest values are more common in it than they were.
# System: MvaT
# Assay: PBM 8-mer E-score (mean of HK and ME arrays) (E-score (dimensionless, -0.5 to 0.5)); higher = stronger relative binding preference
# How it was run: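 Reported values are rank-based E-scores, taken as the mean of two universal arrays and parsed with a custom script. Each 8-mer score falls between -0.5 and 0.5. The arrays, ME and HK, were double-stranded 60-mers with a constant 25-mer primer region and a variable 35-mer region covering all 8-mers. They were probed, by an earlier protocol, with full-length P. aeruginosa MvaT carrying an N-terminal glutathione S-transferase fusion.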
row,Sequence,PBM 8-mer E-score
1,CATACATA,0.277
2,TCCCAACA,0.111
3,AAACAAGA,0.166
4,AATATCAT,0.294
5,GGACTTTA,-0.06
6,CTTAAACA,0.156
7,ACATAATG,0.302
8,CACGCATC,-0.154
9,ACAACAAC,0.216
10,GGTCGCGA,-0.238
11,TACTATCA,0.276
12,GCATATAA,0.374
13,ACAATTAC,0.319
14,AGTGTCTC,-0.00692
15,ATAACAAG,0.283
16,ATACCCAG,0.103
17,AGTTAAAC,0.242
18,ATGTCAGC,-0.039
19,ACATTATG,0.249
20,AGCGCGCG,-0.184
21,TGTATTAA,0.39
22,AGGCGAGA,-0.0992
23,ACAAATAA,0.38
24,AAAGGTCC,-0.197
25,TAATTTAA,0.457

row,Sequence,PBM 8-mer E-score
1,GCGATTCC,-0.0999
2,CGACAACA,0.0714
3,ATACATCA,0.192
4,ACATATAG,0.264
5,GCCTCGTA,-0.109
6,CCTGCACG,-0.224
7,TCATACAA,0.0994
8,TAATTCAA,0.346
9,CTTGGTTA,0.0108
10,AGGTGCAT,-0.0802
11,AAAAAATA,0.331
12,AGAGATGC,-0.101
13,AAGTTTAA,0.357
14,ATACACAA,0.154
15,ATGATCAA,0.176
16,CTCTATAC,0.00646
17,GATTAAAA,0.217
18,CAATACTA,0.172
19,GTAATAGA,0.164
20,AAGCTCTA,-0.217
21,CTGATACA,0.0751
22,CAATTTTA,0.293
23,AGCACGGA,-0.111
24,AAGCAGCC,-0.138
25,AAATAAAG,0.405

row,Sequence,PBM 8-mer E-score
1,GATAAACA,0.278
2,GAGGGATA,-0.0756
3,GGGAACAC,-0.198
4,ATCTATAC,0.138
5,CAATTATG,0.329
6,GGACGTTA,-0.103
7,TATTAAGA,0.366
8,TACTAATA,0.357
9,CCAGATAA,0.165
10,AACTATTA,0.399
11,CTTTTATA,0.31
12,ATGTAATA,0.317
13,AGATTATA,0.39
14,CGTGAGAA,0.0476
15,CGGGAAAG,-0.177
16,CGCAAGAG,0.0446
17,ACAATTTA,0.353
18,AATTTAAA,0.443
19,ATATTACC,0.293
20,CAGTATAG,0.0504
21,AATAAGAT,0.356
22,GGATATAC,0.208
23,ATAATTCG,0.228
24,ATATACTC,0.364
25,CCACGACA,0.011

row,Sequence,PBM 8-mer E-score
1,CATTCCCC,-0.183
2,CTCCCTAC,-0.109
3,GGCATATA,0.217
4,ACCTAAGA,-0.0551
5,GCGTTATA,0.252
6,GCCGAGAA,-0.0283
7,GACCAACC,-0.0441
8,CTTAATTC,0.281
9,ACTTTAAG,0.254
10,AGATAACG,0.0641
11,ATATAGAC,0.224
12,CCTCGAGC,-0.149
13,AGGCACCA,-0.116
14,ATTAATGC,0.341
15,AGATATCC,-0.0391
16,ATATTAGG,0.309
17,CTTTTAAC,0.314
18,ATTGAAAG,0.195
19,CTAATCAG,-0.0597
20,ACAGGTTG,-0.21
21,ATCTTCCC,-0.117
22,GTGACCCA,-0.143
23,ATCTTCAA,0.0478
24,AAGAGCTT,-0.115
25,AATACAAA,0.357

row,Sequence,PBM 8-mer E-score
1,ATGTATAA,0.35
2,GTATATGA,0.245
3,ACATATAC,0.287
4,AACTTCAA,0.345
5,GGGCTGAA,-0.257
6,AGAAATAT,0.356
7,TATATAAA,0.47
8,ATTATTGA,0.354
9,CAGGCAGG,-0.314
10,CCATAATA,0.287
11,CTATTGTC,0.12
12,GAATATCA,0.209
13,ATTGCAAT,0.27
14,AGGGGGTG,-0.316
15,AGCCAACA,0.0763
16,TGTATACA,0.351
17,AGTATATA,0.446
18,AGTTACTG,0.282
19,ATTTAATA,0.411
20,AACTTTAA,0.385
21,AAAGTTGT,0.264
22,GATGTATA,0.289
23,ATGTTATA,0.442
24,TGAATAAA,0.268
25,GCCTCCCC,-0.263

row,Sequence,PBM 8-mer E-score
1,CAATATGA,0.244
2,AGTTTTAA,0.259
3,CTAAATAA,0.365
4,GAGATATA,0.303
5,ATTCTTGA,0.0466
6,ATGCTCTA,-0.124
7,GCTATGGA,-0.0686
8,AGCTTCCA,-0.151
9,AATTAATA,0.449
10,CGTCCCCC,-0.209
11,CAATTATC,0.264
12,GTTTTCAA,0.148
13,AAATATTG,0.306
14,CATATATA,0.451
15,ATGTCCTG,-0.157
16,AGGGAGAG,-0.161
17,GATTATGA,0.0705
18,ACAATTAA,0.347
19,CCCGGGGA,-0.299
20,TAAACTTA,0.352
21,AGGTATGA,0.12
22,ATAATTGG,0.308
23,AGATCTCC,-0.204
24,AGTTATGA,0.319
25,ACTTTTTA,0.309

row,Sequence,PBM 8-mer E-score
1,GTTATATA,0.456
2,ATTATGTG,0.261
3,CAGTATAA,0.267
4,ATTAATCC,0.332
5,GACCTTGA,-0.138
6,AAAGTAAT,0.373
7,CTTTTTAA,0.213
8,CCCGTGCG,-0.273
9,CGCCTACG,-0.307
10,AACATCAT,0.171
11,GCTATAAC,0.13
12,ATTATATG,0.416
13,ATAAGTGC,0.178
14,ATAACTGA,0.246
15,TACTTTAA,0.422
16,AAATATCC,0.253
17,CCTATACA,0.116
18,GCCGAACC,-0.115
19,CTATACTA,0.156
20,GAAACGGA,-0.164
21,CATATAGC,0.0736
22,AATAATTG,0.372
